Laboratory results from PubChem BioAssay (Tox21).
Where “and” joins values, the source holds several entries; their conditions need not be identical. Equal values may be shown once. Results filed as inconclusive are left out. Entries that show only a call come without a potency. Calls of active or inactive are those of the source. Calls come from the whole dose curve; as a rule, active = well fitted inhibition curve with a large enough effect in the repeat runs; inconclusive = weak or mixed curves; inactive = no such curve, though single readings can be large or run the other way.

molecular target: Aromatase (Homo sapiens) (UniProt P11511); assay: qHTS assay to identify aromatase inhibitors (AID 743083); conditions: MCF-7 aro ERE, testosterone-driven ERE luciferase, 24 h; series mostly up to 70.3 µM; note: nearly all actives have a fitted effect of over 55% in size
Sequence (P11511 whole entry, looked up): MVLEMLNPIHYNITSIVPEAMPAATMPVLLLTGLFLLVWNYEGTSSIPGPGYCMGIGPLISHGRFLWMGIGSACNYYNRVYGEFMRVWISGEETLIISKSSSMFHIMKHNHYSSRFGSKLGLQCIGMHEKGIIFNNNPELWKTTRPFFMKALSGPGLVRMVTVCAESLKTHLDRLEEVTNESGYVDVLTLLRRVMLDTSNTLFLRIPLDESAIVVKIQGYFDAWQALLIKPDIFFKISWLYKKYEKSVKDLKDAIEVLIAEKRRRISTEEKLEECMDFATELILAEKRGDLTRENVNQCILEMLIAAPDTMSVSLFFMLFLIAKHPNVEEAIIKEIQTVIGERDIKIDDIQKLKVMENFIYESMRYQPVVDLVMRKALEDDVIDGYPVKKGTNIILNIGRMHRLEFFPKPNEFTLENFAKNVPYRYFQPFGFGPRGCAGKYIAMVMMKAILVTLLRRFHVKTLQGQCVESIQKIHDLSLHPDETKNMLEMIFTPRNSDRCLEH
Potency is the fitted concentration of half-maximal effect.

| SMILES | Potency |
| --- | --- |
| CN(C)c1nc(=O)n(C2CCCCC2)c(=O)n1C | inactive |
| Clc1ccc(C(Cl)(Cl)Cl)cc1 | inactive |
| CCOP(=S)(OCC)SCn1c(=O)oc2cc(Cl)ccc21 | 65.6 µM (active) |
| COc1ccc(O)c(C(C)(C)C)c1 | inactive |
| CC1=C(C(=O)Nc2ccccc2)SCCO1 | inactive |
| CCCCOCCOC(C)=O | inactive |
| CNC(=O)Oc1cccc2c1OC(C)(C)C2 | inactive |
| O=NN(c1ccccc1)c1ccccc1 | inactive |
| O=C(O)CF | inactive |
| CCOP(=S)(OCC)SCSC(C)(C)C | inactive |
| CCOS(=O)(=O)OCC | inactive |
| ClC(Cl)=C(Cl)C(Cl)=C(Cl)Cl | inactive |
| CC1(C)Cc2cccc(O)c2O1 | inactive |
| CC(C)COC(=O)c1ccccc1C(=O)OCC(C)C | inactive |
| N#Cc1cccnc1 | inactive |
| ClC(Cl)(Cl)c1ccccc1 | inactive |
| CCCCOCC1CO1 (centres undefined) | inactive |
| CCCCCCCCCCCCCl | inactive |
| C=C(C)C#N | inactive |
| Cc1cccc(N=Nc2ccc(N(C)C)cc2)c1 | inactive |
| O=NN1CCOCC1 | inactive |
| c1ccc2c(c1)Nc1ccccc1S2 | inactive |
| CC[n+]1c(-c2ccccc2)c2cc(N)ccc2c2ccc(N)cc21 | 18.8 µM (active) and 26.6 µM (active) and 12.1 µM (active) |
| COc1ccc(C=O)cc1OC | inactive |
| CC(C)Nc1nc(Cl)nc(NC(C)C)n1 | inactive |
| O=[N+]([O-])/N=C1\NCCN1Cc1ccc(Cl)nc1 | inactive |
| CCOC(=O)c1ccccc1N | inactive |
| CN(C)P(=O)(N(C)C)N(C)C | inactive |
| CCCCOC(=O)COC(=O)c1ccccc1C(=O)OCCCC | inactive |
